SARS 3CLpro inh = SARS-CoV 3CLpro protease inhibition; recombinant SARS-CoV 3CLpro, quenched FRET peptide cleavage; inhibition, % at 6 µM; P0C6X7; actives 0.14% (n = 290,000); in the data active means inhibition above about 12%
BJeLR viability = BJeLR cell viability loss; BJeLR (HRASV12) viability, CellTiter-Glo ATP luminescence, 48 h; inhibition, % (concentration not given with the values); actives 0.17% (n = 300,000); in the data active means inhibition above about 50%
PrP 5UTR inh = suppresses PrP 5' UTR mRNA reporter expression; cell-based PrP 5' UTR mRNA reporter, plate reader; inhibition, % (no concentration beside the values); actives 0.35% (n = 340,000); AID 488862; in the data active means inhibition above about 52%; further: 0 = median of the neutral control wells
RecA splice inh = inhibitors of M. tuberculosis RecA intein splicing | inhibition, % (concentration not given with the values) | AID 2221 | actives 0.75% (n = 290,000) | cell-free RecA intein splicing, fluorescence | P9WHJ3; in the data active means inhibition above about 30%;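 further: 0% = vehicle wells and 100% = reference inhibitor control wells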
Target sequence (P9WHJ3 whole entry, looked up, canonical isoform): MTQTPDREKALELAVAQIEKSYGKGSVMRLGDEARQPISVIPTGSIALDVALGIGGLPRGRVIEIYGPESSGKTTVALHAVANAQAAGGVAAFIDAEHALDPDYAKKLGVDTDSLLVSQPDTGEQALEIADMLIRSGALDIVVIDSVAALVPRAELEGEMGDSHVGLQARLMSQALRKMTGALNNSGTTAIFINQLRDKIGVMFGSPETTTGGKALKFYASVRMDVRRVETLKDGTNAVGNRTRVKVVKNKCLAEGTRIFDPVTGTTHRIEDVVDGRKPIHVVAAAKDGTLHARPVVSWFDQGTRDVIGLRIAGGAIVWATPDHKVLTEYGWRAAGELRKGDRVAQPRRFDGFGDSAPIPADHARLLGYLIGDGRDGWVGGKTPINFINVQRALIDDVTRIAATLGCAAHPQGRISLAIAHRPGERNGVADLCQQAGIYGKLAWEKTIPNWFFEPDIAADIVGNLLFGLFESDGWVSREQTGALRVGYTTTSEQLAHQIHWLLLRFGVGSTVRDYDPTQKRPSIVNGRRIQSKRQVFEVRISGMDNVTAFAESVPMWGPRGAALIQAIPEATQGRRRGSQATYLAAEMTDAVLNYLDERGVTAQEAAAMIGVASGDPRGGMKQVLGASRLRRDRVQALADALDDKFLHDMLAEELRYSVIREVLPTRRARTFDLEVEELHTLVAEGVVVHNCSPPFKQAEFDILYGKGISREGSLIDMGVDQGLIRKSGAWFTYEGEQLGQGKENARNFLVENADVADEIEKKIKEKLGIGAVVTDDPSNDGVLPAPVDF
PrPC surface inh = reduces human prion protein on the cell surface; P04156; cell surface PrPC, TR-FRET read-out; inhibition, % at 13.8 µM; actives 0.43% (n = 370,000); in the data active means inhibition above about 24%; further: 0% = median of the test wells and 100% = reference compound wells
Mtb hypoxia rep = reduces hypoxia-regulated biosensor signal in M. tuberculosis. M. tuberculosis hypoxia-regulated fluorescent reporter, fluorescence. fluorescence inhibition, % (concentration not given with the values). actives 0.1% (n = 300,000). AID 1159583; in the data active means fluorescence inhibition mostly above about 23%, no sharp cut-off; inactive means mostly below about 17%
* = called active by the depositor; nt = no result shown. Shown are actives, neighbours in structure and some others; about 1.4% of the full set was active somewhere.

SMILES | SARS 3CLpro inh | BJeLR viability | PrP 5UTR inh | RecA splice inh | PrPC surface inh | Mtb hypoxia rep
CCN(CC)CCCNC(=O)c1cc(-c2ccccc2)c(N2CCCCC2)s1 | 3 | 51* | nt | 5 | -21 | 17
CCOC(=O)C1=C(c2ccccc2)O/C(=C(/C#N)C(F)(F)F)S1 | 4 | 44 | nt | 42* | nt | nt
COC(=O)c1ccc(-n2c(C)cc(C(=O)CCl)c2C)cc1 | 3 | 5 | -13 | 35* | 4 | 5
CCN1C(=O)C2C(c3ccc(C)cc3)N3C(=O)N(c4ccc(OC)cc4)C(=O)[C@@]3(CC)C2C1=O (stereo not given in full) | nt | nt | nt | nt | nt | 4
N#C/C(N=Nc1ccccc1O)=N\Nc1ccccc1O | nt | 56* | -29 | -3 | -9 | nt
Oc1ccc(/C(Cc2ccccn2)=N\Nc2ccccc2)c(O)c1 | 1 | -2 | -7 | 19 | 5 | nt
O=C(COC(=O)Cc1cccs1)NCC(=O)Nc1ccc(F)cc1 | nt | nt | -20 | nt | 6 | 33*
O=c1oc(-c2ccccc2Cl)nc2ccsc12 | 7 | -5 | -14 | 35* | 5 | -14
CCOC(=O)C1=C(c2ccccc2)O/C(=C(\C(=O)OC)C(F)(F)F)S1 | 5 | 4 | -20 | 2 | -3 | 18
O=C1CC2(CCN(C(=O)c3ccccc3[N+](=O)[O-])CC2)Oc2ccccc21 | nt | 3 | -3 | -5 | 2 | 3
C(=NNc1nc(-c2ccccc2)cc(-c2ccccc2)n1)c1cccnc1 | nt | nt | nt | nt | nt | 1
COc1cc(C2C(C#N)=C(N)Oc3n[nH]c(C)c32)ccc1OC(=O)c1ccccc1 (stereo not given) | 0 | -3 | -14 | 38* | 2 | 1
Cc1ccc(C2C3C(=O)N(c4ccccc4)C(=O)C3[C@]3(C)C(=O)N(CC4CC4)CC(=O)N23)o1 (stereo not given in full) | nt | nt | nt | nt | nt | 1
CCC(=O)c1ccc(CCCCCC(=O)O)s1 | -3 | 3 | -5 | 2 | 18 | nt
Cc1ccc(S(=O)(=O)NC(CCCCN)C(=O)CCl)cc1 (stereo not given) | nt | nt | nt | nt | nt | 2
Cc1cccc(NC2=CC(=NS(=O)(=O)c3cccs3)c3ccccc3C2=O)c1 | nt | nt | nt | nt | nt | 2
COc1ccc(C=NNC(=O)c2ccoc2C)cc1OC | nt | nt | nt | nt | nt | 15
CCSc1nnc(NC(=O)[C@H](C)N2C(=O)C3CC=CCC3C2=O)s1 (stereo not given in full) | 0 | nt | -22 | -3 | 6 | 30*
O=C(/C=C(\c1ccc(Cl)cc1)n1cncn1)c1ccc(Cl)cc1 | 2 | -7 | -19 | 8 | nt | 36*
Fc1cccc(Nc2c3c(nc4ccccc24)CCC3)c1 | -7 | 5 | 4 | 4 | 16 | 12
CC(=O)N(C)Cc1ccc(C(=O)CCl)cc1 | -1 | 0 | -20 | 37* | 3 | 13
Cc1ccc(S(=O)(=O)N2CCN(C(=O)c3cc(S(=O)(=O)N4CCOCC4)c(Cl)cc3Cl)CC2)cc1 | nt | nt | -15 | nt | -8 | 28*
CN1CCN(c2ccc(NC(=O)c3ccc([N+](=O)[O-])o3)cc2Cl)CC1 | 3 | -1 | 4 | -6 | 12 | 25
C=CCOC(=O)C1=CC(c2csc3ccccc23)CC(OCCCCO)O1 (stereo not given) | nt | nt | nt | nt | nt | 19
O=C(CSc1nc2ccccc2nc1N1CCOCC1)N1CCN(c2ccccc2)CC1 | 6 | -1 | -23 | 10 | 2 | 17*
COC(=O)CCC(=O)OC1(C)C(=O)C2=CN(CCCCO)C(c3ccc(OC)cc3)=CC2=C(Br)C1=O (stereo not given) | -3 | -2 | nt | 48* | nt | nt
N#CC1=C(N)Oc2n[nH]c(-c3ccccc3)c2C12C(=O)Nc1ccccc12 (stereo not given) | 3 | 3 | -23 | 29 | -6 | 11
CCCc1c(C)c2c(C)[nH]nc2oc1=O | -2 | -4 | -23 | 41* | 0 | -1
COC(=O)C(c1ccccc1)N(C)S(=O)(=O)c1cccc(S(=O)(=O)N(C)C(C(=O)OC)c2ccccc2)c1 (stereo not given) | nt | nt | nt | nt | nt | 2
